Rows were chosen to be rich in hits. Some 3.3% of all compounds tested hit in one or more screens of this group.
Rpn11 inh – blocks the human proteasome subunit Rpn11. 360,000 tested, 0.59% active. inhibition, % at 20 µM. O00487. human 26S proteasome, Ub4-pepOG fluorescence polarization; 20S core pre-blocked with epoxomicin;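 active = inhibition at 20 µM, scaled to each plate's controls, above about 33%, limit read from the data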
CendR NRP1 mod – alters CendR peptide binding to human NRP-1; O14786; FAM-RPARPAR peptide binding to NRP-1, fluorescence polarization; inhibition, % at 25 µM; 360,000 tested, 0.85% active; AID 602438;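 active = inhibition or corrected inhibition above about 18%, plus a signal ratio from 0.5 to 1.5, limit read from the data, passing the limit was not always enough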
CTSL1 counter – counter-screen for PFM18AAP inhibitors: inhibitors of F. hepatica cathepsin L1; AID 1906; inhibition, % at 5.96 µM; 300,000 tested, 0.49% active; recombinant F. hepatica cathepsin L1, Z-Leu-Arg-MCA fluorescence;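 active = inhibition above the mean of all tested compounds plus 3 SD, set per screening campaign, cut at about 17% in these data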;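 note: 0% = plate median of test compound wells and 100% = 1 µM Z-Phe-Ala-diazomethylketone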
TPT1 inhibitor – blocks Candida albicans tRNA 2'-phosphotransferase | inhibition, % at 5 µM | 300,000 tested, 0.81% active | recombinant caTPT1, FP RNA substrate dephosphorylation;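 active = inhibition above the mean of all tested compounds plus 3 SD, set per screening campaign, cut at about 24% in these data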;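 note: plate controls were DMSO alone for no effect and ferristatin control at 100 nM for full effect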
PHOSPHO1 inh – inhibitors of human PHOSPHO1 phosphatase | Q8TCT1 | recombinant PHOSPHO1, absorbance phosphatase assay | inhibition, % at 13.3 µM | 290,000 tested, 1.1% active; in the data active = inhibition above about 60%
HNF4A DNA FP – change in binding of human HNF4 alpha to DNA | HNF4a-FITC DNA binding, fluorescence polarization, 1 h | 360,000 tested, 0.3% active | P41235 | AID 1224865 | activity change, % at 10 µM; in the data active = activity change above about 30%, passing the limit was not always enough
Rpn11 confirm – confirmation of human proteasome Rpn11 inhibitors; 1,900 tested, 29% active; purified human 26S proteasome, Ub4-pepOG fluorescence polarization; proteasome pretreated with epoxomicin; inhibition, % at 20 µM; AID 602318; shares compounds with Rpn11 inh
MMP-2 inh – blocks human MMP-2, flagging nonselective RPN11 hits; shares compounds with Rpn11 inh; recombinant MMP-2, FRET peptide cleavage fluorescence; inhibition, % at 20 µM; 1,900 tested, 4% active;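 note: human MMP-2 activated beforehand with APMA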
Thrombin inh – blocks bovine thrombin, flagging nonselective RPN11 hits | shares compounds with Rpn11 inh | bovine thrombin cleavage of Ub4-pepOG, fluorescence polarization | inhibition, % at 20 µM | 1,900 tested, 13% active;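 active = mean inhibition at least 40% at 20 µM, or signal 3 deviations below plate average, so some actives read negative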;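 note: plate controls were thrombin with DMSO for no effect and buffer wells lacking thrombin for full effect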
Numbers without * were called inactive; · = no result shown. Cut-off read from the data, not from the text of the source, unless noted: active = inhibition above about 40%; inactive = the rest.

SMILES	Rpn11 inh	CendR NRP1 mod	CTSL1 counter	TPT1 inhibitor	PHOSPHO1 inh	HNF4A DNA FP	Rpn11 confirm	MMP-2 inh	Thrombin inh
CCCCCCCCN1[C@@H](CC(=O)OC)c2cc(F)ccc2S1(=O)=O	56.3*	18.9	4.1	-0.8	·	2.5	10.3	-8.6	5.3
COc1cccc(NC(=O)COC(=O)c2ccccc2C(=O)N2CCN(c3ccccc3)CC2)c1	-7.7	-6.2	-9.6	-11.7	35.9	-6.4	·	·	·
CN1C[C@@H]2C(c3ccc(Cl)nc3)C3(c4cccnc4)CC2(C3)[C@H]1c1ccccc1 (some centres undefined)	2.7	10.4	-2.1	3.4	17.7	4.6	·	·	·
Cc1ccc(C)c(N2CCN(C(=O)c3csc4ccccc34)CC2)c1	-7.8	6.2	6.1	1.1	1.1	3.3	·	·	·
CCS(=O)(=O)C1=NN2C(=N)/C(=C\c3ccc(OC(=O)c4ccco4)c(OC)c3)C(=O)N=C2S1	45.5*	-165.6	0.3	6.6	-9.0	20.4	22.3	-3.6	18.9
Nc1nc(NCc2ccco2)nc(N2CCCCC2)c1[N+](=O)[O-]	10.4	-10.1	-5.9	1.5	-2.2	-2.0	·	·	·
CCCCC1=CC2=CC(=O)C(C)(OC(=O)C3CCCC3)C(=O)C2=CO1 (centres undefined)	41.7*	-93.3	-1.8	22.7	-52.7	20.0	45.9*	3.9	28.3
O=C(O)CCCCCN1C(=O)/C(=C\c2ccncc2)SC1=S	3.0	12.9	-2.9	1.6	-21.1	-1.1	·	·	·
CCN(CC)c1ccc(C=C2C(=O)OC(c3ccccc3)OC2=O)cc1 (centres undefined)	77.4*	-170.3	-3.2	6.0	-3.0	25.1	77.4*	5.5	75.7*
S=c1[nH]nc(-c2cc(-c3ccccc3)n[nH]2)n1/N=C/c1cccc(Cl)c1	177.3*	-13.0	4.2	1.5	-10.5	-22.0	156.6*	19.3	81.5*
CC(C)OP(C)(=O)CN1CCN(CP(C)(=O)OC(C)C)CC1 (centres undefined)	-16.2	-3.8	-2.5	0.4	1.2	-0.2	·	·	·
COc1cc(-c2ccc(Nc3ccccc3C(=O)O)c(OC)c2)ccc1Nc1ccccc1C(=O)O	47.7*	-102.8	·	·	-1.4	-28.8	41.0*	72.1*	-29.1
Cc1ccc(S(=O)(=O)N2CCC(C(=O)Nc3nnc(-c4ccco4)s3)CC2)cc1	7.6	-9.1	-0.4	1.7	-16.2	4.5	·	·	·
Cc1ccc2nc(C)cc(Nc3ccc([N+](=O)[O-])cc3)c2c1	45.4*	-4.4	3.6	2.9	3.5	5.2	33.5	-9.8	-4.8
Cc1onc(-c2ccccc2)c1C(=O)N/N=C/c1cc(Br)c(O)c(Br)c1	41.8*	-13.4	·	·	·	-0.7	1.5	31.1	4.2
COc1ccccc1-c1cc(C(=O)Nc2cc(C)nn2-c2ccccc2)no1	58.6*	-13.1	-2.1	-0.3	13.1	6.0	64.6*	-20.0	8.8
C[C@@]12CCC3[C@@](CC[C@@H]4[C@](C)(C(=O)O)CCC[C@@]34C)(C[C@H]1O)C2 (some centres undefined)	1.2	-1.9	1.6	-3.8	13.4	1.4	·	·	·
COC(=O)c1ccc2c(c1)NC(=O)C(N(CC(C)C)CC(C)C)S2 (centres undefined)	47.6*	11.5	-2.4	0.9	34.7	46.8*	16.8	-30.3	9.9
COc1ccc(-c2cc(-c3ccc(C)cc3)nc(SCc3nnc(-c4ccccc4)o3)c2C#N)cc1OC	122.4*	-1.3	-7.0	0.5	-6.9	11.5	-4.3	-21.1	-7.5
COc1ccccc1OCC(=O)NCCc1nc2ccccc2[nH]1	-9.0	7.0	-1.7	1.7	-13.2	-0.6	·	·	·
CN1CCC(N(C)C(=O)c2sc3cc(F)ccc3c2Cl)CC1	109.2*	-2.9	-3.5	-1.9	23.3	100.2*	-12.6	0.1	-6.1
O=C(CCc1nnc(CCCCc2ccccc2)o1)NCCc1cccnc1	6.9	-12.2	0.3	-1.1	44.0	4.3	·	·	·
Cc1ccc(NC(=O)C(C)N2C(=O)c3ccccc3C2=O)c(C)c1 (centres undefined)	-3.3	-3.4	-2.8	-4.8	34.0	1.2	·	·	·
